Sampled rows, rich in hits. Any-hit rate of the full collection: about 12%.
BAZ2B inh – BAZ2B (human) inhibition. AlphaScreen BAZ2B-H3K14Ac peptide displacement. Potency, µM (series often up to 114 µM), without a hit: at the highest dose activity change, negative = inhibition, most hits filed as inhibitors. hit rate 4.4% among 360,000; also: % is scaled to controls: 0 for no effect and ±100 for the full control effect; nearly all actives have a fitted effect of over 60% in size
Target sequence (Q9UIF8 whole entry, looked up): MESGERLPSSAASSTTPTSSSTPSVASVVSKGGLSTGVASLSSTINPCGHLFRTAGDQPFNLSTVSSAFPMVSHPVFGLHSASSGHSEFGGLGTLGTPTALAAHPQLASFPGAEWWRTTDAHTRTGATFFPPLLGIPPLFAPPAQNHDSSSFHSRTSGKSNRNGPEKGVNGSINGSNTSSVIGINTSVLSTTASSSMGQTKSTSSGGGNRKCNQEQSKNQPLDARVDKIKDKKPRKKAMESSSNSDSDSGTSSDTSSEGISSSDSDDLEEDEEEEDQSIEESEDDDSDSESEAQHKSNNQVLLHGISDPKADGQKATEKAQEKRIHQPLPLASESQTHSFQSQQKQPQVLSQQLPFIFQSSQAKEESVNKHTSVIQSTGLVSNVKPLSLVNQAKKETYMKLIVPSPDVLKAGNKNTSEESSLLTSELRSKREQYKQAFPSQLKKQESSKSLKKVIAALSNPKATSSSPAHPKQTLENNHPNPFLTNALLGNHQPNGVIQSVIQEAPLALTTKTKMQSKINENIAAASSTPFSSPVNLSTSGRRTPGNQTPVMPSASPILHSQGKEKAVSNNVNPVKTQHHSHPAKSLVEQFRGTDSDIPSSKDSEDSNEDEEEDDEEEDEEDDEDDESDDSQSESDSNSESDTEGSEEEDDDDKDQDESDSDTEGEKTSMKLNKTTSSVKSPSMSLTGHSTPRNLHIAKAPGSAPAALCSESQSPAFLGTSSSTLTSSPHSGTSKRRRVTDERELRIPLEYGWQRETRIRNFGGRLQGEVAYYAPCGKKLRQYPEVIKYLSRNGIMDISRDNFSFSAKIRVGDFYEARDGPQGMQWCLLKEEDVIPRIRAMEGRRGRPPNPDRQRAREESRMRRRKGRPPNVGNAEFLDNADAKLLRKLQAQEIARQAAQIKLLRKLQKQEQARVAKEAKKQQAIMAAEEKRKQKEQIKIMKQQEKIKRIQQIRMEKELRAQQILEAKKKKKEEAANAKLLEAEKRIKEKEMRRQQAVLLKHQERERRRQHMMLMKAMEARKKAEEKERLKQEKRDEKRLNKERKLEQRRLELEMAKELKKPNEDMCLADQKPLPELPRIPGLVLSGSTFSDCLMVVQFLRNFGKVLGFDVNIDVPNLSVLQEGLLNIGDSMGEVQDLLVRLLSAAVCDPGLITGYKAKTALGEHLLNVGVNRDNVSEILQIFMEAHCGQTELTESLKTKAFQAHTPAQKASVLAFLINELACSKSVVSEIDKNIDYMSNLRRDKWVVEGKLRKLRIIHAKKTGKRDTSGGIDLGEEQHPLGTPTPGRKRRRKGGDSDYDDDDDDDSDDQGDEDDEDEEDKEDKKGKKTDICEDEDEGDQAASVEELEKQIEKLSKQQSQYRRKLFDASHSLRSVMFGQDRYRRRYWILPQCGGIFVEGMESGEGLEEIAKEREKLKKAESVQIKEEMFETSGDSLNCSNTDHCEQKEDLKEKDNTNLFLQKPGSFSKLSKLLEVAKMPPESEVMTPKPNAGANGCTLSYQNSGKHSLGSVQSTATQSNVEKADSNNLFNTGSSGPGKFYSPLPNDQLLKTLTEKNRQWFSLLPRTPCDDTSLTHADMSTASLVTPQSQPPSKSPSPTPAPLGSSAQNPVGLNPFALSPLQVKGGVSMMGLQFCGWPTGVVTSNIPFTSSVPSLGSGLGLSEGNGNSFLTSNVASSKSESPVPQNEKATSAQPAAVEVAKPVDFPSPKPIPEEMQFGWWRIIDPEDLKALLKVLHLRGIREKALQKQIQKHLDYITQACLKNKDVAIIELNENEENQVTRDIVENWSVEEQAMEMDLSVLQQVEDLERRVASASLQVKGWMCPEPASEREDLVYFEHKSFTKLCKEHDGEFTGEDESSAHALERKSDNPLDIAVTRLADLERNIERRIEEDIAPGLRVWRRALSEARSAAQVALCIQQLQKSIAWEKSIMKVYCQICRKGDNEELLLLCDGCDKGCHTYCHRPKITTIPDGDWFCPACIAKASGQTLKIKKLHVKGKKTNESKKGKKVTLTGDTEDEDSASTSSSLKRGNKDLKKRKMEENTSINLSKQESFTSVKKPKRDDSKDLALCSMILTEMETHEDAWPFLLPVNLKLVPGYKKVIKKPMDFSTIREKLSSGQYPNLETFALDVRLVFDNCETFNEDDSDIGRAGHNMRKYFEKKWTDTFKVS
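BAZ2B 50 nM plus b-H3(5-23)K14Ac 50 nM, PBS pH 7.4/0.01% Tween-20, 30 min RT; compound added (max 110 uM), 30 min RT; streptavidin donor/Ni-chelate acceptor beads 10 ug/mL final, 20 min dark; AlphaScreen read.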
Sfp inh – Sfp phosphopantetheinyl transferase inhibition. Biochemical Sfp PPTase activity, qHTS. Potency, µM, inactives show largest response in the series, negative = inhibition, most hits filed as inhibitors. hit rate 3.5% among 310,000. AID 1490;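 also: the enzyme is Sfp with the accession as filed and its product quenches rhodamine fluorescence; 0% = enzyme reaction without inhibitor and -100% = no enzyme wells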
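Step 1, compound plus 15 nM Sfp-PPTase, 15 min, room temperature. Step 2, add rhodamine-CoA (5 uM) and BHQ-2-YbbR (12.5 uM). Step 3, read 525/598 nm fluorescence at 0 and 30 min.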
HP1b chromo inh – blocks HP1-beta chromodomain binding to methylated histone tails; hit rate 0.56% among 390,000; AlphaScreen HP1-beta / biotin-H3K9me3 peptide binding; P83916; Potency, µM (top dose mostly 114 µM), without a hit: at the highest dose activity change, negative = inhibition, actives largely listed as inhibitors; also: nearly all actives have a fitted effect of over 70% in size
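Compound inhibition of the preformed complex between 50 nM HP1-beta and 50 nM biotinylated H3K9me3 peptide was read by AlphaScreen. Buffer was PBS pH 7.4 with 0.01% Tween-20. Incubations ran 30 min at room temperature, with 10 ug/mL donor/acceptor beads.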
G9a inh – blocks human histone lysine methyltransferase G9a; Q96KQ7; G9a H3K9 monomethylation, AlphaScreen, 2 h; Potency, µM (doses to about 102 µM), for the others: at the top dose activity, negative = inhibition, hits mostly inhibitors; hit rate 8.8% among 350,000; AID 504332; also: % is scaled to controls: 0 for no effect and ±100 for the full control effect; nearly all actives have a fitted effect of over 75% in size
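G9a (20 nM) was preincubated 15 min with compound, then reacted 2 h at room temperature with 500 nM biotin-H3K9 peptide and 20 µM SAM. Monomethyl-H3K9 detected by AlphaScreen using anti-H3K9me1 antibody.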
JMJD2A Tudor inh – inhibitors of human JMJD2A Tudor domain. O75164. AlphaScreen JMJD2A-Tudor / H3K4me3 peptide binding. Potency, µM (series often up to 114 µM), for the others: top-dose activity change, negative = inhibition, most hits filed as inhibitors. hit rate 4.4% among 390,000. AID 504339; also: % is scaled to controls: 0 for no effect and ±100 for the full control effect; nearly all actives have a fitted effect of over 50% in size
TDP1 inh – blocks human tyrosyl-DNA phosphodiesterase 1; Potency, µM (top dose mostly 130 µM), for inactives: top-dose activity change, negative = inhibition, most hits filed as inhibitors; recombinant TDP1, AlphaScreen DNA substrate cleavage; Q9NUW8; hit rate 0.28% among 350,000; also: % is scaled to controls: 0 for no effect and ±100 for the full control effect; nearly all actives have a fitted effect of over 40% in size
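Recombinant human Tdp1 (E. coli-expressed, 1 nM final) preincubated with compounds 15 min at room temperature, then 5'-biotin/3'-phosphotyrosine-FITC DNA substrate (15 nM final) added for 5 min. AlphaScreen beads (10 ug/ml final) added 10 min; cleavage lowers signal.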
Active calls of the source: *; ? = inconclusive; . = no result given; ! = not active in a repeat; [ ] = remark or other dose. Calls follow the shape of the dose curve; as a rule, active = well fitted curve in the direction sought with a large enough effect; inconclusive = small, poorly fitted or top-dose-only effect, or another doubt; inactive = no such curve, though single readings can be large; an effect the other way counts as inactive or inconclusive. Potency is read from the fitted curve at half-maximal effect.

SMILES	BAZ2B inh	Sfp inh	HP1b chromo inh	G9a inh	JMJD2A Tudor inh	TDP1 inh
O=S(=O)(Cc1noc(-c2ccc(Cl)cc2)n1)Cc1ccco1	?	4µM*	-2%	.	-20%	3%
N#Cc1cc2c(nc1SCC(N)=O)CCCCC2	5%	10%	55%	79µM*	-3%[57.1 µM]	-1%
Oc1c(Br)cc(Br)cc1CNc1cccc2cccnc12	?	40µM*	-16%	.	?	7%
Cc1cc(C)cc(NC(=O)CSc2n[nH]c(-c3cccnc3)n2)c1	4%	8%	21%	12%	-11%	9%[0.0935 µM]
O=C(NC(=S)Nc1ccc(N2CCCCC2)cc1)c1ccc2c(c1)OCCO2	10µM*	-20%	?	?	?	7%
COC1=CC(=O)OC12CCCCC2	9%	17%	41%	-1%[12.7 µM]	32%	-4%
Nc1ncnc2c1c(I)cn2C1OC(CO)C(O)C1O (stereo unspecified)	.	-5%	.	-21%[59 µM]	.	11%
Cc1oc(-c2ccccc2)nc1CS(=O)CC(=O)NC1CCCCCC1 (stereo unspecified)	-14%	-17%	59%	.	-17%	3%
COc1cc(O)cc(/C=C/c2ccccc2)c1	.	-26%	4%	-27%[2.33 µM]	-17%	10%[56.1 µM]
Cc1cccc(/C=N\Nc2nnc(-c3ccccc3)c(=O)[nH]2)c1	-37%	-13%	1%	-5%[59 µM]	?	7%
Cc1ccc(C2c3[nH]c4ccccc4c3C[C@H]3C(=O)N(c4ccccc4C(=O)N4CCC[C@H]4C(=O)O)C(=O)N23)cc1 (stereo partly specified)	-7%	4%	3%	19%[12.7 µM]	-20%	.
COc1ccccc1CNC(=O)c1ccc(NC2=NC3CS(=O)(=O)CC3S2)cc1 (stereo unspecified)	-1%	7%	52%	61%	-15%	5%
CN(C)CCCN1c2ccc([N+](=O)[O-])cc2CCc2cc([N+](=O)[O-])ccc21	.	.	?	.	18µM*	.
CN(C)CCCNCCCNC(=O)c1ccccn1	-2%	-6%	7%	?	5%[11.4 µM]	3%
COc1ccc(CNCc2cccc3ccccc23)cc1	?	-23%	?	.	18µM*	0%
O=c1[nH]c2sc3c(c2c(=O)n1Cc1ccccc1)CCC3	8%	6%	-14%	-1%	-15%	2%
Cc1cc(C)c(/C=C(\C#N)C(N)=S)c(C)c1	1%	2%	1%	45µM*	-32%	3%
O=C(Nc1ccc(F)cc1)C1COc2ccccc2O1 (stereo unspecified)	3%	4%	40%	40µM*	-5%	.
C/C=C(\C)C(=O)Nc1cccc(C2=NOC3(C2)C[C@@H](C(N)=O)N(C(=O)c2ccccc2C(=O)c2ccccc2)C3)c1 (stereo partly specified)	-30%	0%	-3%	18%[12.7 µM]	-31%	5%
C/C(CS(=O)(=O)c1ccc(Cl)cc1)=N/NC(N)=S	-10%	79µM*	66%	-4%	-8%	2%
COC(=O)COc1ccc2oc(=O)cc(-c3cc4cccc(OC)c4o3)c2c1	-17%	-23%	30%	8%	-21%	45µM*
Cc1ccc(S(=O)(=O)N2CCCCC2C(=O)Nc2nncs2)cc1 (stereo unspecified)	0%	-22%	32%	40µM*	-10%	-3%
Oc1c(Br)cc(Br)cc1CNc1ccccn1	-3%	8%	25%[57 µM]	16%[12.7 µM]	14%	-1%
COc1cc(/C=C/C(=O)NC(=O)c2ccccc2O)ccc1O	-20%	3%	11%	25%	-12%	4%
CCC/C(=N\NC(=O)c1ccccc1C)c1ccccc1	3%	27%	67%	9%[59 µM]	-13%[57.1 µM]	0%
SMILES	BAZ2B inh	Sfp inh	HP1b chromo inh	G9a inh	JMJD2A Tudor inh	TDP1 inh
COCCn1c(SCC(=O)c2ccc3c(c2)OCCO3)nnc1-c1ccoc1C	-10%	-13%	17%	?	-25%	7%
Cc1ccc(NC(=O)C2C3C=CC(O3)C2C(=O)O)c(C)c1 (stereo unspecified)	-2%	-9%	35%	40µM*	-10%	4%
CCOc1ccc2oc(C(=O)N(C)CC(=O)Nc3ccc(OCC)c(OCC)c3)c(C)c2c1	-34%	.	-6%	56µM*	-24%	-7%[0.505 µM]
Cn1c(SCC(=O)Nc2ccc(N3CCOCC3)cc2)nnc1-c1ccco1	-23%	13%	-15%	1%	-21%	.
COc1ccc(-n2c(Cc3cccn3C)nnc2SCC(=O)Nc2ccc(F)cc2F)cc1	?	-5%	-1%	40µM*	?	8%
CCCOc1ccc(C(=O)CCC(=O)NNC(=O)c2cccs2)cc1	0%	.	42%	25%[12.7 µM]	-2%	0%
CCCn1c(N2CCN(C(=O)Nc3ccc(Cl)cc3)CC2)nc2ccccc21	7%	9%	21%	12%	100µM*	0%
N[C@@H](Cc1ccc(F)cc1)C(=O)O	.	.	89%	10µM*!	-26%	9%[56.1 µM]
CCN1CCN(CCCNC(=O)Cn2c(-c3cccs3)cc3cc(F)ccc32)CC1	-11%	.	36%	-41%[59 µM]	-24%	-2%
CC(CCN1CCOCC1)c1ccccc1 (stereo unspecified)	?	-17%	?	11µM*	22µM*	.
COc1cc2nc(N(CCN(C)C)C(=O)c3ccc(S(=O)(=O)N(C)CC4CCCO4)cc3)sc2cc1OC (stereo unspecified)	?	-1%	28%	32µM*	-19%	6%
O=C(/C=C/c1ccccc1)c1ccc2c(c1)OCCCCO2	23%	-9%	95%	21%[59 µM]	41%	0%
CN1CCC(NC(=S)Nc2cccc([N+](=O)[O-])c2)CC1	-20%	-4%	6%	45µM*	-13%	-8%
S=C(Nc1ccccc1)N1CCc2ccccc21	-6%	5%	11%	19%[0.501 µM]	-25%	.
CCOc1ccc(C(c2c(NC(=O)c3ccccc3)sc(C)c2C)N2CCN(CCO)CC2)cc1 (stereo unspecified)	?	-17%	-13%	?	?	-3%
COc1ccc([C@@H]2C=C(C(=O)O)O[C@H](OCCCCO)C2)cc1	79µM*	27%	34%	-10%[12.7 µM]	?	5%
O=C(CN1CCN(S(=O)(=O)c2ccc3c(c2)OCCO3)CC1)Nc1cccc(F)c1	-4%	.	17%	56µM*	-6%	-8%
Cc1ccc(S(=O)(=O)Cc2ccc(C(=O)O)o2)cc1	50µM*	-3%	-68%	13µM*	45µM*	40µM*

Compound activity deposited in PubChem BioAssay by National Center for Advancing Translational Sciences (NCATS).
